# Measured values taken from PubChem BioAssay.
# Values without a mark were called inactive. For part of these data: Measured potencies and affinities stand elsewhere. Activity calls are given as the source filed them. Unless noted, the rule behind the calls is not given here.
# Legend:
# [1] = antimalarial activity against Dd2 strain (AID 2302;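 active = growth inhibition above 50% at the single 2 µM test dose, taken to imply half-maximal potency below 2 µM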;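 note: 0% = DMSO untreated growth and 100% = chloroquine plus artemisinin killed control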); conditions: P. falciparum Dd2 in RBCs, LDH growth readout, 72 h; at 2 µM; hits give high values
# [2] = human hepatoma cell viability loss – ATP luminescence, cytotoxicity control for P. falciparum antimalarial project, primary screen (AID 2303;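 active = inhibition above 50%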;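 note: 0% = DMSO wells and 100% = digitonin-killed cells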); conditions: HepG2 viability, 24-48 h, at 10 µM, hits give high values
# [3] = biological target: L-lactate dehydrogenase (Plasmodium falciparum (isolate CDC / Honduras)) (UniProt Q27743); experiment: PfLDH activity inhibition – cell lysate, 3D7 strain, counter-screen for P. falciparum growth inhibition project (AID 2304);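 note: 0% = vehicle and 100% = reference inhibitor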; conditions: P. falciparum 3D7 crude extract, LDH APAD/NBT absorbance; at 2 µM; hits give high values
# [4] = inhibition of 3D7 malaria parasite growth – strain 3D7 (AID 2306);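 note: 0% = DMSO wells and 100% = chloroquine plus artemisinin control wells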; conditions: P. falciparum 3D7 erythrocytic growth, LDH absorbance, 72 h; at 2 µM; hits give high values
# [5] = biological target: Calcium-dependent protein kinase 1 (Plasmodium falciparum (isolate 3D7)) (UniProt P62344); experiment: PfCDPK1 kinase inhibitors, biochemical, TCAMS library (AID 1159585; cut-off not given, nearly all actives have IC50 up to about 0.98 µM;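 note: inhibitors leave more ATP so luminescence rises with inhibition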); conditions: recombinant PfCDPK1, Kinase-Glo ATP depletion luminescence
# [6] = biological target: Plasmodium falciparum protein kinase 6 (PK6, PF3D7_1337100) (UniProt Q8IDW1); experiment: PfPK6 kinase inhibitors, biochemical, TCAMS library (AID 1159586); conditions: recombinant PfPK6, Kinase-Glo ATP depletion luminescence
# [7] = biological target: Protein kinase 7 (PK7), Plasmodium falciparum 3D7 (PF3D7_0213400) (UniProt Q7YTF7); experiment: inhibition of Plasmodium PK7 catalytic activity – biochemical, TCAMS antimalarial set, Kinase-Glo luminescence (AID 1159587); conditions: recombinant PfPK7, Kinase-Glo ATP depletion luminescence
# [8] = biological target: Calcium-dependent protein kinase 4 (Plasmodium falciparum (isolate 3D7)) (UniProt Q8IBS5); experiment: PfCDPK4 kinase inhibitors, biochemical, TCAMS library (AID 1159588; cut-off not given, nearly all actives have IC50 up to about 0.91 µM); conditions: recombinant PfCDPK4, Kinase-Glo ATP depletion luminescence
# Sequence of Calcium-dependent protein kinase 4 (Plasmodium falciparum (isolate 3D7)) (Q8IBS5 whole entry, looked up): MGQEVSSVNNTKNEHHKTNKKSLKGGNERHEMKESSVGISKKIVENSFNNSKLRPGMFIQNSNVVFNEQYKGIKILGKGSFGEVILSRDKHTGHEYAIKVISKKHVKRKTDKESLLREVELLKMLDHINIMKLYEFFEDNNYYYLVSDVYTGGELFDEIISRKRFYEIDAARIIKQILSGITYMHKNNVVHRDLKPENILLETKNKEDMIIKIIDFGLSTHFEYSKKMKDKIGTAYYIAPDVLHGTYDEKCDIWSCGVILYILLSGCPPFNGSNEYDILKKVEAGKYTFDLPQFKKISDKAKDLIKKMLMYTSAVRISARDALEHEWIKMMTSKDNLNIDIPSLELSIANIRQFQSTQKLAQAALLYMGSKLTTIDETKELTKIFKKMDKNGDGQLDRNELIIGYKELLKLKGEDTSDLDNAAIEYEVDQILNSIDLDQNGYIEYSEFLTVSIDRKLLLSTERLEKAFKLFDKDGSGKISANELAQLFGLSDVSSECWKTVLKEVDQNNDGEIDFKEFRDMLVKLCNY
# Sequence of Calcium-dependent protein kinase 1 (Plasmodium falciparum (isolate 3D7)) (P62344 whole entry, looked up): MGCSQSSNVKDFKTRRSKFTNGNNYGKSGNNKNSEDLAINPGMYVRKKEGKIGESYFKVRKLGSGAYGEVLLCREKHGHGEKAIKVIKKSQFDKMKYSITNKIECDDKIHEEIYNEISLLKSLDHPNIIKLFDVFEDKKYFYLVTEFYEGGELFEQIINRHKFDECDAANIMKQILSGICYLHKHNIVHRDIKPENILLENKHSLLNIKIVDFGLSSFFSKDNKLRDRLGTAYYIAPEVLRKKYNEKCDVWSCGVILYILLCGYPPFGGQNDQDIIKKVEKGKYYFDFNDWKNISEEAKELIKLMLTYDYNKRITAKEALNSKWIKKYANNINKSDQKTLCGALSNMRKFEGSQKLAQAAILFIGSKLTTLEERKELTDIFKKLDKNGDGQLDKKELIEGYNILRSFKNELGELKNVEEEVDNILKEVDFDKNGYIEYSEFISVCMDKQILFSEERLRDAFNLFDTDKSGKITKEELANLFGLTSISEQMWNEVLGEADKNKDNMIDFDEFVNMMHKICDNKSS
# Sequence of Plasmodium falciparum protein kinase 6 (PK6, PF3D7_1337100) (Q8IDW1 1-305): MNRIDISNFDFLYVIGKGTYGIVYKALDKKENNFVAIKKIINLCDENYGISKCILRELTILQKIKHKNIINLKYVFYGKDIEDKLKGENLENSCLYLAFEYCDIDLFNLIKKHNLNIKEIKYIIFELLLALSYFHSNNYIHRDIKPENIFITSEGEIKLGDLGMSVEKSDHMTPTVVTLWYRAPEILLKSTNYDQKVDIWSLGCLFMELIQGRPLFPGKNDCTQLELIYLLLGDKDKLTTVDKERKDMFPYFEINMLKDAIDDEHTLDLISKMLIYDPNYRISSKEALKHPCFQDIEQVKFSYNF
# Sequence of Protein kinase 7 (PK7), Plasmodium falciparum 3D7 (PF3D7_0213400) (Q7YTF7 1-343): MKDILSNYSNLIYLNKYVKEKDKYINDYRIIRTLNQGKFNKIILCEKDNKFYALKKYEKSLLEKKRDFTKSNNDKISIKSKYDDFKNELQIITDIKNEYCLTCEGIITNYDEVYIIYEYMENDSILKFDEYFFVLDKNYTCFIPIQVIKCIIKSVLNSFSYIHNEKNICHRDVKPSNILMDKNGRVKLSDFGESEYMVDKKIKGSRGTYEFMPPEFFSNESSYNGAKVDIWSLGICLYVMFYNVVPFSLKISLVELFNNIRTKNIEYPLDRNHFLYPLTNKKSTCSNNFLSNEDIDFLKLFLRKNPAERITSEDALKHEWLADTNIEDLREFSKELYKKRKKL
# Sequence of L-lactate dehydrogenase (Plasmodium falciparum (isolate CDC / Honduras)) (Q27743 whole entry, looked up): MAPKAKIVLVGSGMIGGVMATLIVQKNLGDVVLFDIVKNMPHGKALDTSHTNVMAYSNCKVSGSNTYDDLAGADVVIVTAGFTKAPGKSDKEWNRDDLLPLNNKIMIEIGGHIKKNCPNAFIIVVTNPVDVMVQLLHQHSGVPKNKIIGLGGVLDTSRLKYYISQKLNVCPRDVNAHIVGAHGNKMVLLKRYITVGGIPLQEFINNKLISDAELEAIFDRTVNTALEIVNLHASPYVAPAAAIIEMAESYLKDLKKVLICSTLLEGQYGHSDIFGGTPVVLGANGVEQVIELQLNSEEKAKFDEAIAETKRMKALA
Compound,growth inhibition [1],inhibition [2],inhibition [3],growth inhibition [4],outcome [5],outcome [6],outcome [7],outcome [8]
CN(C)CCNCc1ccc(-c2ccc3c(Nc4ccc(F)cc4Cl)ccnc3c2)o1,100% (active),31%,-9%,100% (active),inactive,inactive,inactive,inactive
CCCC1N=C(N)N=C(N)N1c1cccc([N+](=O)[O-])c1 (configuration not stated),1%,-4%,3%,96% (active),inactive,inactive,inactive,inactive
CC(C)Nc1cc(C(=O)N[C@@H](Cc2ccccc2)[C@H](O)CNC2CCCCC2)cc(N2CCCCS2(=O)=O)c1,98% (active),9%,4%,98% (active),inactive,inactive,inactive,inactive
COc1ccc2nc(C)cc(Nc3ccc(Oc4ccc5ccccc5c4Cl)c(Cl)c3)c2c1,98% (active),32%,7%,100% (active),inactive,inactive,inactive,inactive
CNCCNCc1ccc(-c2ccc(-c3nc4ccc(C(F)(F)F)cc4[nH]3)s2)cc1,100% (active),30%,-2%,99% (active),inactive,inactive,inactive,inactive
Cc1cccc2[nH]c(-c3ccc(-c4cccc(CNCCc5ccncc5)c4)cc3)nc12,95% (active),28%,2%,101% (active),inactive,inactive,inactive,inactive
Cc1cccc2[nH]c(-c3ccc(-c4cccc(CN5CC(C)OC(C)C5)c4)s3)nc12 (configuration not stated),79% (active),6%,-5%,98% (active),inactive,inactive,inactive,inactive
COc1cc(OC)cc(-c2nn(-c3ccc([N+](=O)[O-])cc3Cl)c(=S)n2CC2CCCO2)c1 (configuration not stated),98% (active),5%,0%,98% (active),inactive,inactive,inactive,inactive
COc1ccc(-n2nc(C)cc2C(=O)NCc2ccc(-c3c(C)noc3C)cc2)cc1,92% (active),3%,3%,101% (active),inactive,inactive,inactive,inactive
Cc1cccc2[nH]c(-c3ccc(-c4ccc(CN5CCC(N)C5)cc4)s3)nc12 (configuration not stated),98% (active),21%,-11%,100% (active),inactive,inactive,inactive,inactive
COc1cccc(C(=O)[C@H]2C[C@@H]2CN(C)CCC(O)c2ccc(Cl)c(Cl)c2)c1 (some centres not stated),95% (active),17%,-2%,99% (active),inactive,inactive,inactive,inactive
O=C(N[C@H]1CCN(Cc2ccc(OC3CCN(Cc4ccccc4)CC3)c(Br)c2)C1)c1ccc(Cl)c(Cl)c1,30%,55% (active),-1%,100% (active),inactive,inactive,inactive,inactive
N#Cc1ccc2c(c1)CN(C1CCC(NC(=O)c3cc(-c4ccc(Cl)cc4)cs3)CC1)CCC2 (configuration not stated),99% (active),36%,0%,101% (active),inactive,inactive,inactive,inactive
CC(C)COc1ccc(Cl)cc1Cc1nc(-c2nc3ccc(CN4CCCC4)cc3[nH]2)co1,66% (active),50% (active),-1%,101% (active),inactive,inactive,inactive,inactive
COc1cc2c(cc1S(=O)(=O)c1ccc(COc3ccc(C(F)(F)F)cc3)cc1)CNCC2,89% (active),32%,5%,103% (active),inactive,inactive,inactive,inactive
Cc1cc(N[C@@H](Cc2ccccc2)C(=O)NCCOc2ccccc2)nc(NCCc2ccccc2)n1,68% (active),12%,-1%,101% (active),inactive,inactive,inactive,inactive
CCNC(=O)Nc1ccc(N(C)c2ccnc(NC3CC3)n2)cc1,80% (active),21%,-5%,100% (active),inactive,inactive,inactive,inactive
OC1CCN(c2cc(-c3ccccn3)nc(-c3ccccn3)n2)CC1,97% (active),43%,-2%,83% (active),inactive,inactive,inactive,inactive
Cc1cccc2[nH]c(-c3cccc(-c4cccc(NC(=O)CNc5ccc(C(N)=O)cc5)c4)c3)nc12,56% (active),15%,6%,100% (active),inactive,inactive,inactive,inactive
Cc1ccc(N2C(=O)C3C(C2=O)[C@]2(c4ccccc4)C(=O)[C@@]3(c3ccccc3)C(c3ccccc3)=C2c2ccccc2)c(C)c1 (some centres not stated),96% (active),3%,6%,96% (active),inactive,inactive,inactive,inactive

Compound,growth inhibition [1],inhibition [2],inhibition [3],growth inhibition [4],outcome [5],outcome [6],outcome [7],outcome [8]
O=C(NCc1cccnc1)C(c1cc2ccccc2o1)N1CCN(C(c2ccccc2)c2ccccc2)CC1 (configuration not stated),81% (active),12%,6%,95% (active),inactive,inactive,inactive,inactive
CCCCCCCCc1c(C)[nH]c(C)c(C#N)c1=O,96% (active),0%,4%,97% (active),inactive,inactive,inactive,inactive
O=C(C=Cc1ccc(Br)cc1)N1CCC(CCN2CCC(c3c[nH]c4ccccc34)CC2)CC1,24%,47%,2%,98% (active),inactive,inactive,inactive,inactive
O=C(Nc1ccccc1)N(Cc1cccc(-c2ccc(CNCc3ccc4c(c3)OCO4)cc2)c1)C1CCN(Cc2ccccc2)CC1,82% (active),27%,7%,102% (active),inactive,inactive,inactive,inactive
COc1ccc2nccc([C@@H](O)CN3CCC(NCc4ccc5c(n4)NCCC5)CC3)c2c1,39%,21%,-3%,101% (active),inactive,inactive,inactive,inactive
CC(C)COc1ccc(Cl)cc1Cc1nc(-c2nc3c(CN4CCN(C)CC4)cccc3[nH]2)cs1,30%,15%,-2%,99% (active),inactive,inactive,inactive,inactive
CCCc1c(C(=O)OCC)c2cc(O)ccc2n1-c1ccc(OC)cc1,99% (active),-2%,0%,100% (active),inactive,inactive,inactive,inactive
CC(C)(C)NCCN(Cc1ccc(-c2ccc(C(F)(F)F)cc2)cc1)C(=O)Cn1c(CCc2cccc(F)c2F)nc(=O)c2ccccc21,68% (active),46%,-4%,99% (active),inactive,inactive,inactive,inactive
C[C@H](Cc1ccc(C(=O)OCCOC(=O)c2ccc(C[C@@H](C)NC[C@H](O)c3cccc(C(F)(F)F)c3)cc2)cc1)NC[C@H](O)c1cccc(C(F)(F)F)c1,86% (active),10%,-4%,98% (active),inactive,inactive,inactive,inactive
CN1CCN(c2ccc(CNc3ccc4ncc(-c5cccc(OC(F)(F)F)c5)n4n3)cc2)CC1,78% (active),25%,3%,89% (active),inactive,inactive,inactive,inactive
COc1cc(C(=O)NCCCN2CCN(c3cc(Cl)ccc3OC)CC2)ccc1-c1nc2cc(Cl)c(Cl)cc2[nH]1,99% (active),12%,-3%,102% (active),inactive,inactive,inactive,inactive
O=C(Nc1ccc(OCc2ccccc2)cc1)c1nc2ccccc2nc1Cl,95% (active),48%,3%,96% (active),inactive,inactive,inactive,inactive
COc1ccc(C=NNc2cc(C)nc3ccccc23)c2ccccc12,69% (active),26%,-1%,99% (active),inactive,inactive,inactive,inactive
CC12CN3CC(C)(CN(C1)C3c1cc(Br)ccc1O)C2O (configuration not stated),2%,5%,-3%,98% (active),inactive,inactive,inactive,inactive
C(=NNc1cc(-c2ccccc2)nc2ccccc12)c1cccnc1,13%,23%,-1%,87% (active),inactive,inactive,inactive,inactive
Cc1ccccc1C1CCN(C2CCC(NC(=O)c3ccc(-c4cccs4)s3)CC2)CC1 (configuration not stated),54% (active),58% (active),-2%,101% (active),inactive,inactive,inactive,inactive
COc1ccc(C(=C(C)CC(C)C(=O)O)c2ccccc2)cc1 (configuration not stated),-2%,6%,-8%,95% (active),inactive,inactive,inactive,inactive
O=C1NC(c2ccc(N3CCCCCC3)cc2)Nc2ccccc21 (configuration not stated),96% (active),19%,0%,96% (active),inactive,inactive,inactive,inactive
CCC(=O)Nc1ccc(C(O)CN2CCC3(C=Cc4ccccc4O3)CC2)cc1 (configuration not stated),47%,48%,-1%,93% (active),inactive,inactive,inactive,inactive
